Results on five compounds are retold here after PubChem BioAssay.

Assay [1] in a line: anti-His antibody binders, primary screen, artefact control for SMM control protein annotation, biochemical, small-molecule microarray, 635 nm fluorescence (AID 1128).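 Further: score merges feature fluorescence with signal-to-noise for each printed compound spot.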 The settings on record: anti-His Alexa647 antibody binding, higher = more signal.
For assay [2], the system named is Human papillomavirus type 1a E7 protein (residues 1-88). In words: HPV1a E7 small-molecule binders, primary screen, biochemical, small-molecule microarray, residues 1-88, 635 nm (AID 1129). The settings on record: small-molecule microarray binding, fluorescence 635 nm; higher = more signal.
Assay [3] has as its target Focal adhesion kinase 1 (Homo sapiens) (UniProt Q05397). In words: small-molecule microarray binders of FAK, primary screen, biochemical, 635/667 nm fluorescence, BSA, DTT (AID 1130).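 Further: composite of spot emission at 667 nm and signal to noise over triplicate slides.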 The settings on record: PTK2 binding, 635 nm fluorescence, higher = more signal.
In assay [4] the test system is Fibrinogen (Alexa647-labelled). In words: fibrinogen binders on compound microarrays, profiling panel, artefact control for SMM control-protein annotation, biochemical, small-molecule microarray, 635/667 nm fluorescence (AID 1131).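 Further: z-score merges 667 nm fluorescence with per-spot signal-to-noise over triplicate slides.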 The settings on record: fibrinogen-A647 binding fluorescence, higher = more signal.
Assay [5] addresses Follistatin (Homo sapiens) (UniProt P19883). Briefly: follistatin binders on small-molecule microarrays, primary screen, biochemical, small-molecule microarray, 635/667 nm fluorescence (AID 1132). The settings on record: FST binding, 635 nm fluorescence, higher = more signal.
Assay [6] has as its target Fibroblast growth factor 2 (Homo sapiens) (UniProt P09038). In words: FGF2 binders on small-molecule microarrays, primary screen, biochemical, small-molecule microarray, 635/667 nm fluorescence (AID 1133). The settings on record: small-molecule microarray binding, FGF2, fluorescence 635/667; higher = more signal.
Assay [7] in a line: mitochondrial membrane potential change in A549 cells, profiling panel, cell-based, JC-1 fluorescence, basal, 24 h, 100 nL (AID 1138).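 Further: A549 lung adenocarcinoma cells under basal conditions with no added stimulus; test concentration not given here.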 The settings on record: higher = more signal.
In assay [8] the test system is Lefty1. In words: Lefty1 binders on small-molecule microarrays, primary screen, biochemical, small-molecule microarray, 635/667 nm fluorescence (AID 1139). The settings on record: small-molecule microarray binding, fluorescence 635/667; higher = more signal.
Assay [9] concerns wheat germ agglutinin (Triticum aestivum), Alexa647-labelled. Briefly: wheat germ agglutinin binders on compound microarrays, profiling panel, artefact control for SMM control-protein annotation, biochemical, small-molecule microarray, 635/667 nm fluorescence (AID 1140).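 Further: score merges 667 nm feature emission with signal to noise over triplicate slides.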 The settings on record: WGA-A647 binding, 635 nm fluorescence, higher = more signal.
Assay [10] deals with Luciferin 4-monooxygenase (Photinus pyralis) (UniProt P08659). Briefly: firefly luciferase enzyme inhibitors, primary screen, biochemical, luminescence, purified enzyme, 2006 set (AID 1141).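 Further: cell-free assay with purified firefly luciferase at 100 ng per well in PBS; test concentration not given here.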 The settings on record: SteadyGlo luminescence, 30 min, higher = more signal, called active from +8 up or from −8 down.
Assay [11] concerns Wnt5a (protein binding on small-molecule microarray). In words: Wnt5a binders on small-molecule microarray, primary screen, biophysical, 635/667 nm fluorescence (AID 1142).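 Further: fluorescence read at 667 nm with signal to noise per printed feature.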 The settings on record: 635 nm fluorescence, higher = more signal.
Assay [12] can be described thus: cell viability in Huh7 cells, primary screen, cytotoxicity control for HCV replication inhibitor project, CellTiter-Glo luminescence, basal, 48 h (AID 1143).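 Further: Huh7 hepatoma cells carrying a hepatitis C replication reporter with no stimulus; test concentration not given here.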 The settings on record: Huh7 HCV replicon, higher = more signal, called active from +8 up or from −8 down. Background: ATP-based viability assays read luminescence as a measure of living cells.
The nature of assay [13]: P. aeruginosa biofilm formation inhibitors, primary screen, PAO1 strain, BacTiter-Glo luminescence, LB-PBS (AID 1144). The settings on record: 12 h, higher = more signal.
Assay [14] in a line: CREB reporter modulators without forskolin, primary screen, cell-based, PC12, CRE-LacZ reporter, unstimulated (AID 1145). The settings on record: no forskolin, luminescence, 4.5 h, higher = more signal, called active from +8 up or from −8 down.
Assay [15] in a line: CREB reporter modulators under forskolin, primary screen, cell-based, PC12, CRE-LacZ reporter, forskolin-stimulated (AID 1146).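 Further: PC12 cells with 6xCRE LacZ reporter stimulated by forskolin 10 µM; beta-galactosidase reporter signal reflecting CREB driven transcription.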 The settings on record: luminescence, 4.5 h, higher = more signal, called active from +8 up or from −8 down.
Assay [16] deals with Streptavidin (Streptomyces avidinii) (UniProt P22629). Briefly: streptavidin binders on small-molecule microarray, primary screen, artefact control for SMM compound annotation, biophysical, 635/667 nm fluorescence (AID 1147).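 Further: signal reflects streptavidin binding to arrayed compounds as a control protein.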 The settings on record: streptavidin binding, higher = more signal.
Assay [17] in a line: small-molecule binders of probe aInhba, primary screen, biochemical, small-molecule microarray, 635/667 nm fluorescence (AID 1148).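 Further: score merges 667nm spot fluorescence with signal-to-noise for antibody binding to printed compounds.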 The settings on record: higher = more signal.
In assay [18] the target is Torsin-1A (Homo sapiens) (UniProt O14656). Briefly: torsin A binders from cell lysate, primary screen, small-molecule microarray, wild-type, 635/667 nm (AID 1149). The settings on record: COS7 hTOR1A-WT lysate, 635 nm fluorescence, higher = more signal.
Assay [19] has the same target. Briefly: small-molecule binders of mutant TOR1A in lysate, primary screen, cell lysate, small-molecule microarray, COS7 lysate, 635/667 nm fluorescence (AID 1150).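 Further: score pools 667 nm emission and signal to noise measuring lysate protein binding.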 The settings on record: COS7 hTOR1A mutant lysate, 635 nm fluorescence, higher = more signal.
Assay [20] deals with Sonic hedgehog protein (Shh). In words: small-molecule binders of Shh protein, primary screen, biochemical, small-molecule microarray, 635/667 nm fluorescence (AID 1151).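 Further: Shh protein binding to compounds spotted on small-molecule microarray slides; score combines spot fluorescence intensity with signal-to-noise across triplicate slides.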 The settings on record: small-molecule microarray binding, 635 nm fluorescence; higher = more signal.

The source made the active and inactive calls. Unless noted, how the calls were made is not given here.

Luciferin 4-monooxygenase (Photinus pyralis), sequence (P08659 whole entry, looked up): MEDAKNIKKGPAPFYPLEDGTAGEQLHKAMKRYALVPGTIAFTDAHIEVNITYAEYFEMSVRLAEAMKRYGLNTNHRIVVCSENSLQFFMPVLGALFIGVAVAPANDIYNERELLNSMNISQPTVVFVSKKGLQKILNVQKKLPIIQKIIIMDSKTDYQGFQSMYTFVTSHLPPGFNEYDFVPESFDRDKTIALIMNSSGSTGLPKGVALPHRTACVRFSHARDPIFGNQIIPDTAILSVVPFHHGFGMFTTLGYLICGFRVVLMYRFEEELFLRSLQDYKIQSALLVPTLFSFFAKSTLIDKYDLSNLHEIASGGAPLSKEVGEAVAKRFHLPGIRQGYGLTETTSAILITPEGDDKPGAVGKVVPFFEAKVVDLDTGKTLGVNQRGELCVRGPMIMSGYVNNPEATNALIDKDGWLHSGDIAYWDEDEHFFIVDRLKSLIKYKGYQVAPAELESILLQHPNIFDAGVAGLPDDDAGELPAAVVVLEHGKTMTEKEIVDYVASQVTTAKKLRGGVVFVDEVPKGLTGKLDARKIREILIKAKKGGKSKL
Fibroblast growth factor 2 (Homo sapiens), sequence (P09038 whole entry, looked up): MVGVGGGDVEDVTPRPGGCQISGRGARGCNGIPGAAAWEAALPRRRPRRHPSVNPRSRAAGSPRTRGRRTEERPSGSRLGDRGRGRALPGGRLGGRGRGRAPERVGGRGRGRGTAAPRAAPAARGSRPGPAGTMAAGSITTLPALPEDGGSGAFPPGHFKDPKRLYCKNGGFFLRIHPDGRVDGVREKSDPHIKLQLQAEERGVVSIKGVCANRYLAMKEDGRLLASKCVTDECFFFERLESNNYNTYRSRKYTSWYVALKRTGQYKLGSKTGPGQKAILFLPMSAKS
Streptavidin (Streptomyces avidinii), sequence (P22629 whole entry, looked up): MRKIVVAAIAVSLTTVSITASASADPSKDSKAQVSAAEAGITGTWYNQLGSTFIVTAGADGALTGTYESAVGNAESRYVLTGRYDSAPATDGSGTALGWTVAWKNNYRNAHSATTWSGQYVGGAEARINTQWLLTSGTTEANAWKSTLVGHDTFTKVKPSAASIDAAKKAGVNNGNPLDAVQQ
Follistatin (Homo sapiens), sequence (P19883 whole entry, looked up): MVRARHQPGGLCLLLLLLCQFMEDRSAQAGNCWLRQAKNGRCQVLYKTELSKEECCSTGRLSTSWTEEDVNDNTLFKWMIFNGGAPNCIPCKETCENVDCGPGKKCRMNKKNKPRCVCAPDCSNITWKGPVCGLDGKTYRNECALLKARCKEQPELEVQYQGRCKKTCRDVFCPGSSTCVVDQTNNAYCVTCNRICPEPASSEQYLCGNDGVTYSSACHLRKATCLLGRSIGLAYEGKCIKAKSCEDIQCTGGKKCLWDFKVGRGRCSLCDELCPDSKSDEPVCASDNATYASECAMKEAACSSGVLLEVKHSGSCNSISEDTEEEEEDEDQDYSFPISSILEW
Focal adhesion kinase 1 (Homo sapiens), sequence (Q05397 whole entry, looked up): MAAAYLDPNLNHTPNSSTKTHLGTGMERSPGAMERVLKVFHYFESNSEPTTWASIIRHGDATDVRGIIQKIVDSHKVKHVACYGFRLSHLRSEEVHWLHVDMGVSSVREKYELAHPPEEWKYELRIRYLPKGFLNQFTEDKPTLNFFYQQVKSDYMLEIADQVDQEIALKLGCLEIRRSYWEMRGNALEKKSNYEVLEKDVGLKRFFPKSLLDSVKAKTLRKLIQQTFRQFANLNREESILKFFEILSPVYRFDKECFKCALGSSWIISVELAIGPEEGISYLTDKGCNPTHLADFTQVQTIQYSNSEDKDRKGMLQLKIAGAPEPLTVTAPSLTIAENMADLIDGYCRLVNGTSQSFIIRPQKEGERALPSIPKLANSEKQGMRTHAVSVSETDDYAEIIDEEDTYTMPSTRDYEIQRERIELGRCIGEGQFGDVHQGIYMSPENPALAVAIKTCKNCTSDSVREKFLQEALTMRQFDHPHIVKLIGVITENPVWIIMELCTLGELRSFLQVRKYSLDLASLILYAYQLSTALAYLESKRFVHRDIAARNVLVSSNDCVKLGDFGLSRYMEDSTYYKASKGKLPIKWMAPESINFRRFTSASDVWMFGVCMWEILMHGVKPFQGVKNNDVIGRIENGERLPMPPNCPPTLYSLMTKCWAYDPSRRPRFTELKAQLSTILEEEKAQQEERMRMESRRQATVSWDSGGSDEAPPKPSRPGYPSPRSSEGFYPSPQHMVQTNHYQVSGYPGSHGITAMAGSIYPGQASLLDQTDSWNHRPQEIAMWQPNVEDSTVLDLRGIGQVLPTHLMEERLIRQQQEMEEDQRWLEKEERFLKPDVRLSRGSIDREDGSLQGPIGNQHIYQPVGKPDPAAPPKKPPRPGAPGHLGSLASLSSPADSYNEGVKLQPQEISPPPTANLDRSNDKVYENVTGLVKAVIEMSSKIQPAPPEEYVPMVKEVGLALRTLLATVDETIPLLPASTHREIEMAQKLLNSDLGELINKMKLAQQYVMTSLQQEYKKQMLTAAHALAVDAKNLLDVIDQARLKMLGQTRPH
Torsin-1A (Homo sapiens), sequence (O14656 whole entry, looked up): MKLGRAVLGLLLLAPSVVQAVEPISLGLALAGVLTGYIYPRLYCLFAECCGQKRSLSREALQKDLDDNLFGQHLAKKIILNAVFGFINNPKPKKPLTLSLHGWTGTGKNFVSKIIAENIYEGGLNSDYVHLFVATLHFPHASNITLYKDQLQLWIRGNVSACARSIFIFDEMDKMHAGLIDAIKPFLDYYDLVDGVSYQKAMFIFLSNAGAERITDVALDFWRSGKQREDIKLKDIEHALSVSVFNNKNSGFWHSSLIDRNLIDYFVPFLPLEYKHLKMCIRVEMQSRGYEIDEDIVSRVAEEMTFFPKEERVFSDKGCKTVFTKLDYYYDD

Consider `O=C1O[C@H](c2ccccc2)[C@H](c2ccccc2)N2[C@H]1[C@@H](C(=O)NC[C@H](O)c1ccccc1)[C@]1(C(=O)Nc3ccc(C#CC4(O)CCCCCC4)cc31)[C@H]2c1ccccc1OCCO`, for which the composite z-score amounted to 1.26 in assay [1]; 1.19 in [2]; 0.412 in assay [3]; 0.494 in assay [4]; 1.26 in [5]; 1.54 in assay [6]. The composite z-score was 0.586 in [8]; 0.794 in assay [9]; 1.21 in assay [11]; -0.428 in assay [16]; 0.214 in assay [17]; 0.644 in [18]. The composite z-score in assay [19] came out at 1.08; in [20], 0.877. In addition, the z-score in [7] was -1.24; in [10], 0.361 (inactive); in assay [12], -5.52 (inactive); in assay [13], -0.52 (inactive); in assay [14] it was -0.325 (inactive); in assay [15], -0.349 (inactive).

For `C=CCOC(=O)[C@@H]1[C@H]2C(=O)O[C@H](c3ccccc3)[C@H](c3ccccc3)N2[C@H](c2ccc(OCCOC(=O)[C@H]3C[C@H]4C(=O)N[C@@H](Cc5ccccc5)C(=O)N4[C@H]3c3ccc(O)cc3)cc2)[C@@]12C(=O)Nc1ccc(I)cc12`, the composite z-score was 1.77 in assay [1]; 1.19 in assay [2]; 0.0087 in assay [3]; 0.521 in assay [4]; 1.36 in [5]; 1.39 in [6]. Further, the composite z-score in assay [8] is 1.32; in [9] it was 0.815; in [11], 0.388; in assay [16], 0.593; in [17], -0.0391; in assay [18] it was 0.72. For the same compound, the composite z-score was determined as 0.544 in assay [19] and 1.81 in assay [20]. Further, the z-score in [7] is -1.55; in [10], -1.79 (inactive); in [12], -0.409 (inactive); in [13] it was -0.00469 (inactive); in assay [14] it was 5.82 (inactive); in assay [15], 11.7 (active).

For `COc1ccccc1CN1C(=O)c2ccccc2[C@](Cc2ccccc2I)(C(=O)NC2CC2)[C@@H]1c1ccc(CO)cc1`, the composite z-score in assay [1] came to 1.74; in [2], 1.26; in assay [3], 0.646; in assay [4] it was 0.987; in [5], 1.32; in assay [6], 1.55. Moreover, the composite z-score in assay [8] is 1.16; in [9], 0.52; in [11], 0.811; in assay [16], 0.662; in assay [17] it was 0.0374; in assay [18] it was 0.427. Moreover, the figures for the composite z-score in [19] and in assay [20] were 0.71 and 2.06, respectively. Further, the z-score was 1.16 in [7]; 0.985 (inactive) in assay [10]; -4.58 (inactive) in [12]; -0.0735 (inactive) in [13]; 0.324 (inactive) in assay [14]; -0.572 (inactive) in [15].

`O=C1c2ccccc2[C@](Cc2ccccc2I)(C(=O)O)[C@H](c2ccc(CO)cc2)N1Cc1ccccc1C(F)(F)F`: the composite z-score in [1] was 1.3; in assay [2] it was 1.09; in assay [3], 0.425; in assay [4], 0.9; in assay [5] it was 0.72; in assay [6] it was -0.238. Also, the composite z-score is -0.374 in assay [8]; 1.12 in [9]; -0.186 in [11]; 0.477 in [16]; -0.024 in assay [17]; -0.242 in [18]. The composite z-score in assay [19] was -0.203; in [20], -0.489. Further, the z-score in assay [7] is -0.635; in assay [10] it was 0.63 (inactive); in assay [12], -1.17 (inactive); in [13], -0.99 (inactive); in assay [14], -0.295 (inactive); in [15], 0.748 (inactive).

Regarding `C=CCC(OC(C)=O)[C@@H]1[C@@H](N(Cc2ccc(-c3ccccc3)cc2)C(=O)c2ccc(C)cc2)c2cc(OCCCO)ccc2N1C(=O)c1ccc2ccccc2n1` (stereo not given in full), the composite z-score in [1] was -0.512; in [2], -0.0119; in [3], -0.0203; in [4], -0.459; in assay [5], 0.0869; in assay [6], -0.006. For the same compound, the composite z-score in [8] is -0.135; in [9], -0.0101; in assay [11], -0.162; in assay [16] it was 0.105; in [17] it was 0.173; in [18] it was -0.211. Further, the composite z-score in assay [19] worked out at 0.115; in assay [20], 0.794. Also, the z-score in assay [7] is 3.18; in assay [10], -1.9 (inactive); in assay [12], -1.16 (inactive); in [13], -1.41 (inactive); in [14] it was 5.54 (inactive); in [15], -0.523 (inactive).
